# Experimental data as given in PubChem BioAssay AID624330 (Southern Research Specialized Biocontainment Screening …, 2012).
# The whole screen tested about 340,000 compounds, of which about 2,100 (0.62%) were called active. Not all results are given here. Entries with a potency or affinity are not part of this list. Unmarked numbers belong to inactive results.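 How the source made its calls: active means first-screen hits whose inhibition reached a set limit at any dose in the follow-up dose series; inconclusive means inhibition above the set first-screen limit but never retested; inactive means the rest.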
# Biological target: Rac GTPase-activating protein 1 (Homo sapiens) (UniProt Q9H0H5)
# Sequence (Q9H0H5 whole entry, looked up): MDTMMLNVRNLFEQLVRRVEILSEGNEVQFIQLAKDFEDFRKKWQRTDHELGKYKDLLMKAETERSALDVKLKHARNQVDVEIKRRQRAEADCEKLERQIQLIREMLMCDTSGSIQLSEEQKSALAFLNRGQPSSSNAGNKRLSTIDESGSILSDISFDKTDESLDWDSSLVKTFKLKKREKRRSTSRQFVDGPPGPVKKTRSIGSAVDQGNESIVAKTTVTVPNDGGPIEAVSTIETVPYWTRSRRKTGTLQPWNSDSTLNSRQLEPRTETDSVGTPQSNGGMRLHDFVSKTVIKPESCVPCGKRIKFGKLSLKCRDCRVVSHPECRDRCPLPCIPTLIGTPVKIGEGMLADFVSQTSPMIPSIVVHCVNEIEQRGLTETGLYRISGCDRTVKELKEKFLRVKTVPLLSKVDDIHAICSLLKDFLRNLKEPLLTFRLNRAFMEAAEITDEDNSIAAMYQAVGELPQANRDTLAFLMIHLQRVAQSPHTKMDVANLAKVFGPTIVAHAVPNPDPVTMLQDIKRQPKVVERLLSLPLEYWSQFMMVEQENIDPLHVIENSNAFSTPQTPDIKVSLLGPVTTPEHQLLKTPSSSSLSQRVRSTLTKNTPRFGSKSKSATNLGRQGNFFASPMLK
# Assay: MgcRacGAP GTPase-activating activity inhibitors, confirmation, biochemical, ADP Hunter fluorescence, primary and confirmatory (AID 624330);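 further: fluorescence reports GDP produced by GAP-driven GTP hydrolysis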
# Conditions: MgcRacGAP-stimulated Rac1 GTP hydrolysis, at 30 µM, hits give high values, GST-tagged Rac1 F28L mutant substrate
row,SMILES,inhibition [%]
1,Cc1ccn2cc(CCNC(=O)CC3CCCCC3)nc2c1,16
2,O=C(c1cc(Cl)nc2ccccc12)N1CCCCC1,3.41
3,CCN(CC)c1ccc(C(=O)Nc2cccc(F)c2)cc1,15.5
4,CCN(CC)c1ccc(C(=O)NNC(=O)CCl)cc1,9.55
5,Cc1ccc(-c2csc(NC(=O)c3ccccc3F)c2C(=O)O)cc1,5.32
6,COc1cccc(COC(=O)c2cc(S(=O)(=O)N3CCCCC3)ccc2N2CCOCC2)c1OC,-0.42
7,COc1ccc(CNS(=O)(=O)CCNCCc2ccccc2)cc1,6.36
8,COc1ccc(CCNC(=O)C(=O)NCCCN2CCOCC2)cc1,0.98
9,COc1ccc(CC(=O)NCCN2CCOCC2)cc1,-0.23
10,COc1ccc(CCNCc2ccc(OCc3ccccc3)cc2)cc1,-1.52
11,O=C(Cc1ccc(F)cc1)NCCc1ccccc1,-3.3
12,O=S(=O)(Cc1ccccc1)NCCc1ccc(F)cc1,-2.46
13,O=C(c1ccc(Br)o1)N1CC=C(c2ccccc2)CC1,-9.29
14,COCCCNC(=O)C1CCCN(S(C)(=O)=O)C1 (stereo not drawn),4.1
15,N=c1c(S(=O)(=O)c2ccc(Br)cc2)cc2c(=O)n3ccccc3nc2n1C1CCCC1,3.79
16,N#CCC(=O)Nn1c(=S)[nH]c2ccccc2c1=O,3.15
17,CCSCCOC(=O)C1=C(C)NC(=O)NC1c1ccccc1 (stereo not drawn),2.5
18,CCCCNC(=O)CNC(=S)N(Cc1cc(OC)c(OC)c(OC)c1)C1CCCC1,5.07
19,COc1ccc(C(=O)CN2CCN(c3ccc(F)cc3)CC2)cc1,11.7
20,COc1ccccc1N1CCN(CCCC(=O)c2ccc(F)cc2)CC1,8.13
21,COc1ccccc1N1CCN(CCCCOc2ccc(F)cc2)CC1,4.56
22,COc1ccccc1N1CCN(CCCCCCOc2ccc(F)cc2)CC1,7.05
23,CCN(CC)S(=O)(=O)c1ccc(NC(=O)C(OC)c2ccccc2)cc1 (stereo not drawn),11.8
24,C/C(=N\Nc1ccccn1)c1ccc(C#N)cc1,6.31
25,Cc1nn(CC(=O)N2CCc3ccccc3C2)c(C)c1[N+](=O)[O-],4.25

row,SMILES,inhibition [%]
1,Nc1ccc(-c2nc3ccccc3o2)cc1,4.77
2,Nc1ccc(-c2nc3cc(N)ccc3o2)cc1,17.5
3,COc1ccc(CC(=O)OCC(=O)NCc2ccc(Cl)cc2)cc1,-11.6
4,COc1cccc(NC(=O)COC(=O)c2ccccc2C(=O)N2CCN(c3ccccc3)CC2)c1,-5.54
5,Cc1ccccc1N(CC(=O)N1CCCC1)S(=O)(=O)c1ccc(Cl)cc1,5.47
6,CCOc1ccc2nc(-c3ccccc3)nc(SCC(=O)Nc3ncc(C)s3)c2c1,-5.25
7,O=C(COc1ccc2c3c(c(=O)oc2c1)CCC3)N1CCCC1,11.2
8,CSc1ncccc1C(=O)NCC1CCCCC1,6.8
9,CC(C)C(=O)Nc1ccc2c(c1)Cc1cc(NC(=O)C(C)C)ccc1-2,12.2
10,COc1cc2c(cc1NC(=O)C(F)(F)F)-c1ccc(NC(=O)C(F)(F)F)cc1C2,4.33
11,O=C(CNC(=O)C(c1ccccc1)c1ccccc1)N/N=C\c1cccc(O)c1,6.95
12,CCOc1ccc(/C=N\NC(=O)CC(=O)NCCc2ccccc2)cc1,13
13,COc1ccc(/C=N\NC(=O)CNC(=O)C(c2ccccc2)c2ccccc2)cc1[N+](=O)[O-],-25.7
14,COc1ccc(NC(=O)CCNC(=O)c2ccccc2Cl)cc1OC,9.17
15,COc1cc(C(=O)N/N=C/c2ccc(OC(=O)c3ccccc3Cl)c(OC)c2)ccc1O,17.8
16,COc1cccc(/C=N/NC(=O)CCc2ccccc2)c1,8.09
17,Cc1ccc(/C=N\NC(=O)CC(=O)NCCc2ccccc2)cc1,-1.99
18,COc1ccc(/C=N/NC(=O)CCc2ccccc2)cc1O,26.6
19,COCCN(C(=O)COC(=O)c1ccc(Br)o1)c1c(N)n(Cc2ccccc2)c(=O)[nH]c1=O,7.5
20,O=c1[nH]c(CSc2ncccn2)nc2c1cnn2-c1ccccc1,9.39
21,Fc1ccc(-n2cc(CNCCc3cccnc3)c(-c3ccccc3Cl)n2)cc1,5.92
22,C=CC[C@@H](CC(=O)N(CCO)Cc1ccccc1)C(=O)N[C@H](COC(=O)[C@@H](CC=C)Cc1ccc(F)cc1)C(C)(C)C,4.96
23,CC1(C)CC(=O)C(CC2C(=O)CC(C)(C)CC2=O)C(=O)C1,12.9
24,COC(=O)c1cccnc1SCc1ccccc1,3.27
25,CCOc1ncccc1C(=O)Nc1cccc(S(=O)(=O)N2CCOCC2)c1,3.19

row,SMILES,inhibition [%]
1,COC(=O)CCNC(=O)Cn1cnc2sc3c(c2c1=O)CCCC3,3.18
2,CC1(C)CC(=O)N(Cc2ccccc2)C(=O)C1,2.51
3,O=C(NCCc1ccc(F)cc1)C(=O)NCC1CCCN1S(=O)(=O)c1cccs1 (stereo not drawn),-7.17
4,COc1ccc(/C=N/NC(=O)CC(=O)NCCc2ccccc2)cc1OC,1.81
5,COc1cc(/C=N/NC(=O)C(=O)NCc2ccco2)ccc1O,17.7
6,COc1ccc(/C=N/NC(=O)/C(=C/c2ccccc2)CCO)cc1,8.48
7,COC(=O)c1ccc(/C=N\NC(=O)CC(=O)NCCc2ccccc2)cc1,0.63
8,CC(C(=O)Nc1ccc(S(=O)(=O)N2CCOCC2)cc1)N1CCN(c2ccccn2)CC1 (stereo not drawn),-2.88
9,CCc1cc(C(=O)OC)c(NC(=O)CC2NCCNC2=O)s1 (stereo not drawn),0.55
10,OC(COc1ccccc1Br)CN1CCNCC1 (stereo not drawn),1.5
11,CC(C)OCC(O)CN1CCNCC1 (stereo not drawn),5.48
12,CC(C)CN(CC(C)C)C(=O)C12CCC(C)(C(=O)C1)C2(C)C (stereo not drawn),-15.8
13,Cc1ccc(NC2CCCN(C(=O)c3cccs3)C2)cc1C (stereo not drawn),22.5
14,CCOc1ccc(OCc2ccc(C(=O)N3CCCC(C)C3)cc2)cc1 (stereo not drawn),0.96
15,Cc1ccc(NC(=O)CN2CCCC2)cc1Br,30.6
16,O=C(Cc1ccccc1)N/N=C/c1cc(Br)cs1,10.7
17,COc1ccccc1NC(=O)CN1CCN(c2ccccc2)CC1,3.59
18,COCCOc1ccc(C(F)(F)F)cc1NC(=O)c1ccc(C(F)(F)F)cc1,-6.51
19,CN1CCN(CC(=O)Nc2ccccc2Oc2ccccc2)CC1,4.33
20,CCCCCNCC(=O)Nc1cc(C(F)(F)F)ccc1OCCOC,29.2
21,Cc1ccc(NC(=O)CN2CCCCCC2)cc1Br,24.2
22,Cc1nccn1CC(=O)N/N=C/c1cc(Br)cs1,3.63
23,O=C(CNC(=O)c1ccccc1)NCC(O)c1ccc([N+](=O)[O-])cc1 (stereo not drawn),-4.75
24,CCOCCCNC(=O)Cn1cnc2sc(C)c(S(=O)(=O)N3CCN(c4ncccn4)CC3)c2c1=O,2.97
25,CC(C)C[C@H]1CN([C@@H](Cc2ccc(O)cc2)CN2CCC[C@@H]2CN2C(=O)C(=O)NC[C@@H]2Cc2ccccc2)C(=O)C(=O)N1CC1CCCCCC1,10.4

row,SMILES,inhibition [%]
1,O=C(CNC(=O)c1ccco1)NCc1ccc2c(c1)OCO2,3.26
2,C=CCn1c(-c2ccc(Cl)cc2)cnc1SC(C)C(N)=O (stereo not drawn),13.8
3,CCOc1cc(N2CCOCC2)c(OCC)cc1NC(=O)c1ccc2ncsc2c1,9.53
4,Cn1c(=O)c2[nH]c(Cc3cccc(O)c3)nc2n(C)c1=O,-6.27
5,O=C(Nc1ccc2c(c1)OCO2)O[C@@H]1C[C@H]2CCC(=O)N3CC[C@@H](C1)[C@@H]23,5.22
6,COc1ccc(CN2CCNC(=O)C2CC(=O)NCCc2nc(C)c3c(n2)CCC3)cc1C (stereo not drawn),3.36
7,COc1ccc(N)cc1NC(=O)CN1CCCC1,30
8,CCOC(=O)N1CCN(CC(=O)Nc2ccc(C)c(Br)c2)CC1,19.6
9,CCCCOc1ccc(NC(=O)CN2CCN(Cc3ccccc3)CC2)cc1,2.92
10,Cc1ccc(NC(=O)CCN2CCN(CCO)CC2)cc1Br,7.64
11,CCCCOc1ccc(NC(=O)CN2CCN(C(=O)OCC)CC2)cc1,23.5
12,Cc1ccc(N)cc1NC(=O)CN1CCOCC1,9.26
13,CCOc1ccccc1NC(=O)CSC1=NN2CCCC(=O)N=C2S1,4.37
14,O=C(Cc1nnc(NC(=O)Nc2ccccc2)s1)NCc1ccccc1,11.4
15,O=C(Cc1ccccc1)NCCSCc1ccccc1,10.9
16,CC(=O)NS(=O)(=O)c1ccc(NC(=O)c2cccc3ccccc23)cc1,5.73
17,COC(=O)c1ccccc1NC(=O)c1cc(-c2ccc(C)cc2)on1,-6.22
18,N#CCCN1CCN(C(=S)c2ccc(-c3cccc(Cl)c3)o2)CC1,6.88
19,Cc1ccc(N=c2ssnc2Cl)cc1,9.47
20,Clc1nssc1=Nc1nncs1,20.4
21,CCCCCCCNC(=O)C1(CC2CC(c3ccccc3)=NO2)CCN(C(=O)c2ccccc2)CC1 (stereo not drawn),7.41
22,O=C(Cc1cccc(C(F)(F)F)c1)N1CCCC1,1.4
23,COc1ccc(Br)cc1/C=N/NC(=O)CN1CCN(Cc2ccccc2)CC1,2.09
